What all share (assay): NCI-60 one-dose screen, 48 h (100 = growth as untreated, 0 = no growth, -100 = all killed)
In one test the test system is K-562 leukemia. The following applies: 10 µM unless noted.
The next test has as its system MALME-3M melanoma. Conditions: 10 µM unless noted.
In a further test the test system is MDA-MB-231 breast. Conditions: 10 µM unless noted.
Another test concerns RXF 393 renal. The following applies: 10 µM unless noted.
The test system of the next test is SF-268 CNS. The following applies: 10 µM unless noted.
A further test relates to SF-295 CNS. The following applies: 10 µM unless noted.
A further test has as its system SF-539 CNS. Conditions: 10 µM unless noted.
Another test deals with UACC-257 melanoma. Conditions: 10 µM unless noted.
The next test has as its system M14 melanoma. The following applies: 10 µM unless noted.
A further test deals with HCT-15 colon. The following applies: 10 µM unless noted.
For a further test, the system named is HT29 colon. The following applies: 10 µM unless noted.
Another test concerns SNB-19 CNS. The following applies: 10 µM unless noted.
For a further test, the system named is U251 CNS. Conditions: 10 µM unless noted.
Another test deals with PC-3 prostate. Conditions: 10 µM unless noted.
For a further test, the system named is SK-MEL-5 melanoma. The following applies: 10 µM unless noted.
A further test has as its system UACC-62 melanoma. Conditions: 10 µM unless noted.
The test system of a further test is LOX IMVI melanoma. Conditions: 10 µM unless noted.
For another test, the system named is SK-MEL-28 melanoma. Conditions: 10 µM.
The subject of a further test is SK-MEL-2 melanoma. Conditions: 10 µM unless noted.

About 83,000 compounds went through this panel and 20% of them were active in at least one assay; those are over-represented in the sample as a whole.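 Activity criterion: percent growth below 10, measured after cells in 96-well plates were exposed to a single compound concentration for 48 hours.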 A number with no mark means an inactive call. The source made the active and inactive calls.

Consider `Cc1ccccc1CNC(=O)C1CN(c2ccc(Cl)cc2)N(c2ccc(Cl)cc2)C1=O` (stereo not given), for which the growth in the test with K-562 leukemia is 51.6%; in the test with MALME-3M melanoma it was 91.1%; in the test with MDA-MB-231 breast, 84.6%; in the test with RXF 393 renal, 91.6%; in the test on SF-268 CNS, 83.7%; with SF-295 CNS, 90.1%. The growth was 98.7% in the test with SF-539 CNS; 78.6% in the test on UACC-257 melanoma; 90.1% with M14 melanoma; 78.8% with HCT-15 colon; 77% in the test with HT29 colon; 89.5% in the test on SNB-19 CNS. Besides, the growth is 89.7% with U251 CNS; 72.8% with PC-3 prostate; 86.2% in the test with SK-MEL-5 melanoma; 60.8% in the test on UACC-62 melanoma; 92.9% with LOX IMVI melanoma; 91% in the test on SK-MEL-28 melanoma. In the test with SK-MEL-2 melanoma, the growth was 91.8%.

With `O=Cc1cc2ccccc2nc1Nc1nccs1`, the growth in the test on K-562 leukemia was 109%; with MALME-3M melanoma, 73.1%; in the test with MDA-MB-231 breast, 68.6%; in the test on RXF 393 renal it was 53.2%; in the test on SF-268 CNS, 54.8%; in the test with SF-295 CNS, 92.9%. Besides, the growth in the test with SF-539 CNS was 87.3%; in the test with UACC-257 melanoma, 102%; in the test with M14 melanoma, 101%; in the test on HCT-15 colon, 46.4%; with HT29 colon, 33.9%; in the test on SNB-19 CNS, 71.6%. The growth in the test with U251 CNS is 70.4%; in the test with PC-3 prostate it was 49.5%; in the test with SK-MEL-5 melanoma, 82.2%; in the test with UACC-62 melanoma, 84.5%; in the test with LOX IMVI melanoma it was 31.7%; with SK-MEL-28 melanoma, 104%.

Turning to `C[C@@H](C(=O)NCCCC#Cc1cnc(Nc2ccc(C#N)cc2)nc1NC1CC1)N(C)C(=O)/C=C/CN(C)C`, the growth in the test with K-562 leukemia was 14.1%; with MALME-3M melanoma, 22.5%; with MDA-MB-231 breast, 77.8%; with RXF 393 renal, -1.36% (active); in the test on SF-268 CNS it was 48.4%; in the test on SF-295 CNS, 25.9%. For the same compound, the growth in the test on SF-539 CNS is 9.99% (active); in the test on UACC-257 melanoma, 40.2%; with M14 melanoma, 26.7%; with HCT-15 colon, 29.9%; with HT29 colon, 19.3%; with SNB-19 CNS it was 58.9%. Also, the growth with U251 CNS was 21.4%; with PC-3 prostate it was 63.2%; with SK-MEL-5 melanoma, 35.9%; with UACC-62 melanoma, 52.2%; in the test on LOX IMVI melanoma, 49%; in the test on SK-MEL-28 melanoma it was 52.1%. In addition, the growth in the test with SK-MEL-2 melanoma is 65.3%.

In the case of `COc1ccc2occ(C3=C(c4c[nH]c5ccccc45)C(=O)NC3=O)c2c1`, the growth with K-562 leukemia was 21.6%; in the test with MALME-3M melanoma, 46.7%; in the test with MDA-MB-231 breast, 28%; in the test on RXF 393 renal, 34.5%; in the test with SF-268 CNS it was 52%; in the test with SF-295 CNS, 35.6%. Moreover, the growth with SF-539 CNS was 51.8%; in the test with UACC-257 melanoma, 76.3%; in the test on M14 melanoma, 27.3%; with HCT-15 colon, 24.1%; in the test on HT29 colon it was 17.2%; with SNB-19 CNS, 51.1%. The growth in the test on U251 CNS is 43.6%; in the test with PC-3 prostate, 62.7%; with SK-MEL-5 melanoma it was 47.4%; with LOX IMVI melanoma it was 44.9%; with SK-MEL-28 melanoma, 58.6%; in the test with SK-MEL-2 melanoma it was 43.7%.

`CN1CCN(Cc2ccc(C(=O)Nc3cncc(C#Cc4cnc5cccnn45)c3)cc2C(F)(F)F)CC1`: the growth with K-562 leukemia is 6.75% (active); with MALME-3M melanoma, 28.3%; in the test on MDA-MB-231 breast it was 41%; in the test with RXF 393 renal, 50.5%; in the test with SF-268 CNS, 60.3%; in the test on SF-295 CNS it was 80.2%. Also, the growth in the test with SF-539 CNS was 32.9%; in the test with UACC-257 melanoma it was 19.2%; with M14 melanoma, 34.4%; in the test with HCT-15 colon it was 38.8%; in the test on HT29 colon, 23%; with SNB-19 CNS, 95%. In addition, the growth in the test with U251 CNS is 65.2%; in the test on PC-3 prostate it was 60.4%; in the test with SK-MEL-5 melanoma, 74.3%; with UACC-62 melanoma it was 74.2%; in the test with LOX IMVI melanoma it was 56%; with SK-MEL-28 melanoma it was 67%. Besides, the growth in the test with SK-MEL-2 melanoma was 31.8%.

Consider `COc1cc(/C=C2\Oc3cc(OCCCN4CCCC4)ccc3C2=O)cc(OC)c1`, for which the growth in the test with K-562 leukemia was -63.3% (active); in the test with MALME-3M melanoma, 93%; with MDA-MB-231 breast, 53.7%; in the test on RXF 393 renal, 60.4%; in the test with SF-268 CNS it was 72.5%; in the test on SF-295 CNS, 85.7%. Further, the growth in the test with SF-539 CNS is -90.3% (active); in the test on UACC-257 melanoma it was 81.4%; in the test on M14 melanoma, -60.1% (active); in the test on HCT-15 colon, 5.66% (active); in the test with HT29 colon it was -42.4% (active); in the test on SNB-19 CNS, 64.7%. For the same compound, the growth was 18.3% in the test with U251 CNS; 39.3% with PC-3 prostate; 71.1% in the test on UACC-62 melanoma; -78% (active) in the test on LOX IMVI melanoma; 73.5% in the test on SK-MEL-28 melanoma; 108% with SK-MEL-2 melanoma.

As for `Cn1c(/C=C(\C#N)c2ccccc2)nc2c(N3CCOCC3)nc(Cl)nc21`, the growth in the test on K-562 leukemia is -13.8% (active); with MALME-3M melanoma, -51.2% (active); in the test with MDA-MB-231 breast, -80.3% (active); with RXF 393 renal it was -86.3% (active); in the test with SF-268 CNS, -66.2% (active); in the test with SF-295 CNS it was 85.1%. For the same compound, the growth in the test on SF-539 CNS was -88% (active); in the test on UACC-257 melanoma it was -61.5% (active); in the test on M14 melanoma, -62.5% (active); in the test with HCT-15 colon, -66.8% (active); with HT29 colon, -54.6% (active); in the test on SNB-19 CNS, 56.9%. Moreover, the growth in the test on U251 CNS was 3.21% (active); in the test with PC-3 prostate, -62.3% (active); with SK-MEL-5 melanoma it was -53.8% (active); in the test on UACC-62 melanoma it was -86.1% (active); in the test with LOX IMVI melanoma, -87.9% (active); in the test with SK-MEL-28 melanoma it was -78.6% (active). In the test with SK-MEL-2 melanoma, the growth was -34.4% (active).

For the origin of these results see PubChem BioAssay (NCI).
